Measurements published in PubChem BioAssay AID2061166 (Soto Lab, Mitchell Center for Alzheimers Disease and …, 2025).
Active and inactive are the calls of the source.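 Rule for the calls: active = mean tau seeding fluorescence area under 1% of vehicle, meaning inhibition above a set limit; inactive = the rest.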

Each compound was assayed against Microtubule-associated protein tau (Homo sapiens) (UniProt P10636) (assay: inhibitors of seeded tau aggregation, primary screen, biochemical, seed amplification, ThT fluorescence (AID 2061166)). Details: Recombinant tau seeded by AD brain, ThT fluorescence AUC; at 100 µM; active compounds read high.
Chain of Microtubule-associated protein tau (Homo sapiens) (P10636 whole entry, looked up): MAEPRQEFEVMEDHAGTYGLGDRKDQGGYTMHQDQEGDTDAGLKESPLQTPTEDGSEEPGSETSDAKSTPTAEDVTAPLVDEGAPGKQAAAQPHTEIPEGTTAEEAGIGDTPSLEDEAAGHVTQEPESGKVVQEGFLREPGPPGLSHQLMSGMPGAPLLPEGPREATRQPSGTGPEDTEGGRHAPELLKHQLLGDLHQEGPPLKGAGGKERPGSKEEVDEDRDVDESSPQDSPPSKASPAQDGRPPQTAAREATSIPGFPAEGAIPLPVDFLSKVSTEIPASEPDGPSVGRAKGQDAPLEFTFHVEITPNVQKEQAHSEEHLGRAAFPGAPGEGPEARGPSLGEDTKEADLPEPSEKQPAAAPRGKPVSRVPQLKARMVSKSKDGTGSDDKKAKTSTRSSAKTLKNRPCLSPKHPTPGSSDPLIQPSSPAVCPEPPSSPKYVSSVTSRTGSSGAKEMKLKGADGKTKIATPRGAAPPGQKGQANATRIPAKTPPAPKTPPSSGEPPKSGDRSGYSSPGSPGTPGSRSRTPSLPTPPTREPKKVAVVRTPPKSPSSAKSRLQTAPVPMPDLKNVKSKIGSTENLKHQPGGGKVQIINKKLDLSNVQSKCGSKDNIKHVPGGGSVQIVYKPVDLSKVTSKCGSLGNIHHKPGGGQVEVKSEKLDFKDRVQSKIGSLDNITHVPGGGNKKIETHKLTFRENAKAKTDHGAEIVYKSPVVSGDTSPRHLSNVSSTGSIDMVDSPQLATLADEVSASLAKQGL

Row | SMILES | inhibition
1 | CN(C)CCC=C1c2ccccc2CCc2ccccc21 | 13.9% (inactive)
2 | O=C(O)c1cc(-c2ccccc2)nc2ccccc12 | 3.74% (inactive)
3 | N=c1ccc2nc3ccc(N)cc3sc-2c1 | 100% (active)
4 | COC(=O)C1=COC(OC2OC(CO)C(O)C(O)C2O)C2C1CC(O)C2C (stereo not drawn) | -52.1% (inactive)
5 | OC(c1cc(C(F)(F)F)nc2c(C(F)(F)F)cccc12)C1CCCCN1 (stereo not drawn) | 66.4% (inactive)
6 | Nc1nc(Cl)nc2c1ncn2C1CC(O)C(CO)O1 (stereo not drawn) | -52.8% (inactive)
7 | Nc1c(N=Nc2ccc(-c3ccc(N=Nc4cc(S(=O)(=O)O)c5ccccc5c4N)cc3)cc2)cc(S(=O)(=O)O)c2ccccc12 | 100% (active)
8 | CCc1cc(C(N)=S)ccn1 | 40.9% (inactive)
9 | O=C(C=Cc1ccc(O)c(O)c1)OC(Cc1ccc(O)c(O)c1)C(=O)O (stereo not drawn) | 95% (inactive)
10 | Cc1ccc(C(=O)c2cc(O)c(O)c([N+](=O)[O-])c2)cc1 | 77.7% (inactive)
11 | Cc1ccc2c(c1)c1c(n2CCc2ccc(C)nc2)CCN(C)C1 | -29.9% (inactive)
12 | CC1CCC2(OC1)OC1CC3C4CC=C5CC(O)CC(O)C5(C)C4CCC3(C)C1C2C (stereo not drawn) | 13.9% (inactive)
13 | COc1ccc(C2CNC(=O)C2)cc1OC1CCCC1 (stereo not drawn) | 16.3% (inactive)
14 | CCN1CCN(Cc2ccc(Nc3ncc(F)c(-c4cc(F)c5nc(C)n(C(C)C)c5c4)n3)nc2)CC1 | 15.2% (inactive)
15 | CC(=O)NC(CS)C(=O)O (stereo not drawn) | 5.01% (inactive)
16 | NC(=O)NO | -49.7% (inactive)
17 | CN(C)c1ccc2nc3ccc(=[N+](C)C)cc-3sc2c1 | 100% (active)

Row | SMILES | inhibition
18 | Oc1ccc(/C=C/c2cc(O)cc(O)c2)cc1 | 16.9% (inactive)
19 | O=C(O)c1ccccc1O | 11.4% (inactive)
20 | CCC1(O)C(=O)OCc2c1cc1n(c2=O)Cc2cc3c(CN(C)C)c(O)ccc3nc2-1 (stereo not drawn) | 91.5% (inactive)
21 | CC(C)COc1ccc(CNC(=O)N(Cc2ccc(F)cc2)C2CCN(C)CC2)cc1 | -91.6% (inactive)
22 | O=C(CCCCCCC(=O)Nc1ccccc1)NO | -65.2% (inactive)
23 | CS(=O)(=O)OCCCCOS(C)(=O)=O | -40% (inactive)
24 | O=C1CSC(=S)N1 | -4.3% (inactive)
25 | CCCCCCCCc1ccc(CCC(N)(CO)CO)cc1 | 59.3% (inactive)
26 | COc1ccc(Cl)cc1C(=O)NCCc1ccc(S(=O)(=O)NC(=O)NC2CCCCC2)cc1 | -30.9% (inactive)
27 | CC(=O)C1CCC2C3CC=C4CC(O)CCC4(C)C3CCC12C (stereo not drawn) | 41.9% (inactive)
28 | CNS(=O)(=O)CCc1ccc2[nH]cc(C3CCN(C)CC3)c2c1 | -30.8% (inactive)
29 | Clc1cccc(Cl)c1NC1=NCCN1 | -11.7% (inactive)
30 | CCN(CC)CCNC(=O)c1c(C)[nH]c(/C=C2\C(=O)Nc3ccc(F)cc32)c1C | 98.6% (inactive)
31 | OC(CCN1CCCCC1)(c1ccccc1)C1CCCCC1 (stereo not drawn) | 21.7% (inactive)
32 | Brc1cccc(-c2cc(-c3ccc4c(c3)OCO4)[nH]n2)c1 | -25.9% (inactive)
33 | Cn1cnc2c(F)c(Nc3ccc(Br)cc3Cl)c(C(=O)NOCCO)cc21 | -4.66% (inactive)
